Source: PubChem BioAssay
Most compounds without a hit are left out; they make up all but 3% or so of the library.
GALK inhibitor – inhibitors of human galactokinase; Purified GALK, Kinase-Glo residual ATP luminescence; 270,000 tested, 0.007% active; Potency, µM (series often up to 57.5 µM), inactives show at the top dose activity change, negative = inhibition, most hits filed as inhibitors; AID 1868; also: % is scaled to controls: 0 for no effect and ±100 for the full control effect
Target sequence (P51570 whole entry, looked up): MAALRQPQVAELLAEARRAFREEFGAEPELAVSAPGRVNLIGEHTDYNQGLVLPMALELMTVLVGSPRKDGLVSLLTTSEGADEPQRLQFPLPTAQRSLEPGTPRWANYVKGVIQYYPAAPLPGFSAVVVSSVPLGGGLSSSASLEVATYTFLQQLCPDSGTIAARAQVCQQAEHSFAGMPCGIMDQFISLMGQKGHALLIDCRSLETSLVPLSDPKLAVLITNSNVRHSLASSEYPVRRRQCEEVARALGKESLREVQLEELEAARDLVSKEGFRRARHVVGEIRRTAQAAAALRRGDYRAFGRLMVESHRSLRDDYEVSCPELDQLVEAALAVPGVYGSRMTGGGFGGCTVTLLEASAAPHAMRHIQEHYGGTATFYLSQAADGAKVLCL
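Luminescence from leftover ATP (Ultra-Glo luciferase/luciferin) served as read-out after a 1 h room-temperature reaction of 5 nM GALK with 35 uM ATP and 100 uM galactose.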
A549 tox – A549 cytotoxicity, counter-screen for Nrf2 inhibitors; A549 ARE-Fluc cells, CellTiter-Fluor viability, 18-24 h; Potency, µM (top dose mostly 46 µM), without a hit: at the highest dose activity change, negative = cytotoxicity, usual class: inhibitors; 390,000 tested, 0.16% active; also: % is scaled to controls: 0 for no effect and ±100 for the full control effect
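A549 ARE_Fluc cells in 5% FBS OPTI-MEM were exposed to compounds in concentration-response for 18-24 h at 37 deg C. Viability was read by CellTiter-Fluor fluorescence (Ex 405/Em 525) after 30 min, before the luciferase read.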
Nrf2 ARE act – Nrf2 pathway activation. AREc32 ARE-luciferase reporter (MCF7-derived line), luminescence, 24 h. Potency, µM (series often up to 46.1 µM), without a hit: at the top dose activation, hits mostly activators. 410,000 tested, 0.31% active. AID 624171; also: % of control where 0% means no effect; nearly all actives have a fitted effect of over 65% in size
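Quantitative high-throughput format: AREc32 reporter cells, 1000 per well, received compound by pin transfer and were incubated 24 hr at 37 deg C, 5% CO2, before Steady-Glo luminescence detection.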
rTrxR1 inhibitor – inhibitors of rat thioredoxin reductase 1; O89049; recombinant rTrxR1, NADPH fluorescence consumption, selenite substrate; Potency, µM (series often up to 114 µM), without a hit: at the highest dose activity change, negative = inhibition, most hits filed as inhibitors; 390,000 tested, 1% active; also: % is scaled to controls: 0 for no effect and ±100 for the full control effect; nearly all actives have a fitted effect of over 65% in size
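Rat TrxR1 (90 nM in the dispensed reagent) was pre-reduced with 400 uM NADPH for 5 min at room temperature, then incubated with compound for 15 min. After 400 uM selenite was added, NADPH fluorescence (Ex 340/Em 450 nm) was followed for 8 min.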
Nrf2 inh – Nrf2 pathway inhibition. 360,000 tested, 2.1% active. A549 ARE-Fluc reporter, luciferase luminescence, 18-24 h. Potency, µM (series often up to 46 µM), for the others: at the highest dose activity change, negative = inhibition, usual class: inhibitors; also: % is scaled to controls: 0 for no effect and ±100 for the full control effect; nearly all actives have a fitted effect of over 60% in size
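Nrf2 activity is the BugLite luminescence, read 15 min after reagent at room temperature, following CellTiter-Fluor cytotoxicity readout (30 min, 37C). Compound titrations were applied for 18-24 h to 5000 A549 ARE_Fluc cells/well in 5% FBS OPTI-MEM.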
TrxR1 substrate – rat thioredoxin reductase 1 substrate activity; O89049; 390,000 tested, 0.01% active; Potency, µM (titrated, usually from 114 µM), inactives show at the highest dose activity change, negative = substrate turnover; purified TrxR1 substrate turnover, NADPH consumption readout; AID 588456; also: % is scaled to controls: 0 for no effect and ±100 for the full control effect; nearly all actives have a fitted effect of over 50% in size
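Rat TrxR1, dispensed at 90 nM, was prereduced with 400 uM NADPH (final) for 5 min at ~22 deg C, then incubated with compound 15 min before 400 uM selenite. A first-read NADPH fluorescence drop versus no-compound background flagged substrates.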
Numbers without * were called inactive; ? = inconclusive; / = not tested or not shown; [ ] = dose if it differs, or a comment. Calls follow the shape of the dose curve; as a rule, active = well fitted curve in the direction sought with a large enough effect; inconclusive = small, poorly fitted or top-dose-only effect, or another doubt; inactive = no such curve, though single readings can be large; an effect the other way counts as inactive or inconclusive. Potency is read from the fitted curve at half-maximal effect.

SMILES	GALK inhibitor	A549 tox	Nrf2 ARE act	rTrxR1 inhibitor	Nrf2 inh	TrxR1 substrate
O=[N+]([O-])c1ccccc1/C=C1\C=Cc2ccccc21	/	/	/	-17.4%	/	-2.7%
O=C(OCCOc1cccc(Cl)c1)c1cc(S(=O)(=O)N2CCCCC2)ccc1N1CCOCC1	/	-16.8%	2.7%	11.0%	11.6µM*	6.8%
Cc1ccc(CS(=O)Cc2ccc(C(=O)NC3CCCCCC3)o2)cc1 (centres undefined)	-7.9%	-0.5%	-0.1%	?	14.5%	9.6%
Cc1ccc2cc(CN(CCCN3CCOCC3)C(c3nnnn3Cc3ccco3)C(C)C)c(=O)[nH]c2c1C (centres undefined)	/	-18.1%	8.7%	10µM*	-23.7%	-3.5%
CCc1ccc(CNC(=O)c2ccc3nc(SCc4ccc(F)cc4)n(C)c3c2)cc1	/	-10.3%	3.8%	-12.8%	?	-13.8%
Cc1ccc(C(=O)Nc2ccccc2C(=O)O)cc1S(=O)(=O)N1CCCCCC1	/	-5.5%	-0.4%	-7.6%	?	-1.5%
C/C=C/C(=O)N1CC2(CC(c3cccc(NC(=O)CCCCC)c3)=NO2)C[C@H]1C(N)=O (some centres undefined)	4.0%	/	/	/	/	/
O=c1c(C(c2ccc(Cl)cc2)c2c(O)nc3n(c2=O)CCS3)c(O)nc2n1CCS2	5.6%	16.2%	0.0%	10µM*	-10.9%	4.3%
COc1ccc(C2c3c(oc4ccccc4c3=O)C(=O)N2CCCN2CCOCC2)cc1 (centres undefined)	/	-10.5%	3.5%	35.5µM*	13.8%	3.2%
CS(=O)(=O)c1ccc(C(=O)OCc2nnc(-c3ccccc3)o2)cc1[N+](=O)[O-]	4.5%	?	0.7%	1µM*	?	4.5%
N#C/C(=C/c1ccc(Sc2nc3ccccc3[nH]2)o1)c1ccccc1F	-1.9%	?	15.8%	19.3%	?	7.5%
O=C(NCc1ccco1)c1ccccc1NS(=O)(=O)c1cccs1	0.6%	-2.5%	-0.7%	-34.2%	4.1%	-2.4%
COC(=O)c1nc(NC(=O)c2ccccc2Cl)n[nH]1	-0.1%	-1.6%	-0.7%	-18.9%	25.9µM*	11.4%
O=C(N/N=C/c1ccccn1)c1cc(-c2ccc(Cl)cc2)nc2ccccc12	/	?	7.7%	12.9%[57.1 µM]	9.2µM*	-4.2%
CC(=O)N1CCc2cc(S(=O)(=O)Nc3cccc(C(F)(F)F)c3)ccc21	0.5%	2.1%	-0.9%	-9.6%	9.2µM*	-11.8%
CCc1ccc(S(=O)(=O)Nc2ccc3c(c2)sc(=O)n3C)cc1	/	2.7%	7.2%	-15.8%[57.1 µM]	/	-9.8%[57.1 µM]
Nc1nonc1-c1nc2ccccc2n1CC(=O)Nc1cccc(Cl)c1Cl	/	-0.2%	-0.9%	10.2%	11.5%	-3.0%
CC(C)(C)c1ccc(Cn2nnc3c(=O)[nH]c(C4CCCN(C(=O)c5cccs5)C4)nc32)cc1 (centres undefined)	-5.1%	-17.9%	2.3%	6.5%	23.1µM*	-10.0%
CC(C)CNC(=O)c1cccc(NC(=O)c2ccc(Cl)c([N+](=O)[O-])c2)c1	0.8%	?	?	-16.9%	25.9µM*	-8.9%
CC(CCc1ccccc1)NC(=S)NC(=O)c1ccco1 (centres undefined)	4.2%	11.1%	5.0%	13.3%[57.1 µM]	-9.0%	6.4%[57.1 µM]
Brc1ccc(-c2nc3ccccn3c2Nc2ccc3c(c2)OCCO3)o1	/	-3.2%	-0.2%	-0.4%	-2.8%	14.0%
CC(=O)c1cccc(NC(=O)CCS(=O)(=O)c2ccc(Br)s2)c1	1.1%	-1.7%	4.2%	0.4%	-1.2%	0.9%
Cn1c(NC(=O)c2cccs2)cc(=O)n(C)c1=O	2.6%	-4.0%	9.8%	-0.4%	10.3%	-8.1%
COc1ccc(C2Nc3ccccc3C(=O)N2Cc2ccccc2)cc1COc1ccc(Cl)cc1 (centres undefined)	/	-1.3%	/	/	-14.6%	/
Oc1ccccc1C1NN=C(c2ccccc2)S1 (centres undefined)	2.5%	25.1%	7.08µM*	-9.7%[57.1 µM]	?	-7.9%
SMILES	GALK inhibitor	A549 tox	Nrf2 ARE act	rTrxR1 inhibitor	Nrf2 inh	TrxR1 substrate
CC(C)c1cnc2c(c1SCC(=O)Nc1ccccc1C(F)(F)F)c(=O)n(C)c(=O)n2C	/	-0.5%	0.0%	9.3%[57.1 µM]	/	3.5%[57.1 µM]
O=C(Nc1cccc(S(=O)(=O)N2CCCCC2)c1)c1ccc(S(=O)(=O)C(F)F)cc1	-2.1%	-19.1%	0.2%	22.0%[57.1 µM]	18.4µM*	-5.2%
CCOc1ccc(C(=O)Nc2ccc(-c3nc4cc(C(C)C)ccc4o3)cc2)cc1Cl	/	-3.7%	3.8%	24.6%	-27.5%	15.4%
Cc1ccc(S(=O)(=O)N2CCN(c3nc(-n4ccnn4)nc4ccccc34)CC2)cc1	/	/	/	0.1%	/	4.6%
CN(c1ccccc1)S(=O)(=O)c1cccc(C(=O)Nc2ccc(N3CCOCC3)cc2)c1	/	-3.5%	3.8%	13.5%	14.6µM*	0.5%
Cc1cccc(C)c1OCCn1c(C2CC(=O)N(c3cccc(Cl)c3)C2)nc2ccccc21 (centres undefined)	/	?	-0.8%	20.9%	20.6µM*	1.9%
Cc1cccc(-c2nc(CS(=O)CC(=O)NC3CCCCC3)c(C)o2)c1 (centres undefined)	-0.7%	0.1%	0.1%	-7.2%	-6.6%	-0.3%
CCOC(=O)c1c(C)[nH]c(C)c1S(=O)(=O)NCC(=O)N1CCN(c2ccccc2OC)CC1	/	-5.4%	-0.9%	19.2%[57.1 µM]	7.6%	2.3%[57.1 µM]
CCC(C)(C)n1nnnc1CN1CCN(c2nc3cc(OC)ccc3cc2C#N)CC1	8.1%	-13.5%	-0.1%	13.2%	18.4µM*	39.1%
Cc1ccc(Nc2nc(N)nc(CCl)n2)cc1	-1.0%	-3.7%	?	-6.6%[57.1 µM]	12.5%	1.1%
Cc1cc(C)n2ncc(C(=O)NCC(C)C)c2n1	/	11.8%	/	/	-6.1%	/
O=C(Cn1nc(-c2ccco2)ccc1=O)Nc1ccc(Br)cc1	7.2%	-0.3%	15.6%	39.8µM*	2.9%	20.5%
CCCCOc1nnc(-c2ccc(OCC)cc2)c2ccccc12	/	-0.5%	0.6%	6.9%	-0.6%	2.0%
Cn1c(=O)n(C)c2cc([N+](=O)[O-])c(N3CCN(S(=O)(=O)c4ccc5ccccc5c4)CC3)cc21	0.9%	-5.6%	0.0%	10.1%	5.8µM*	8.2%
Cc1[nH]c2ccccc2c1C1=CC(=O)C=CC1=O	/	-4.2%	?	25.1µM*	-3.4%	4.8%
COc1ccccc1CNc1ncc(-c2ccc(F)cc2)n1C	3.5%	-1.0%	0.3%	28.7%	-5.2%	4.7%
CCOC(=O)c1c(Nc2cccc(C(=O)OC)c2)nnc(-c2ccccc2)c1-c1ccccc1	/	-18.1%	0.2%	14.0%	?	-4.0%
CC(=O)Nc1ccc(S(=O)(=O)NCC2CCC(C(=O)NCCc3ccc(C)cc3)CC2)cc1 (centres undefined)	/	13.0%	-0.9%	6.9%[57.1 µM]	/	-8.0%[57.1 µM]
CC(C)Cn1c(SCC(=O)Nc2cccnc2Cl)nnc1-c1ccco1	/	2.6%	-0.6%	50.1µM*	-21.1%	2.8%
